Source: PubChem BioAssay AID493036 (Sanford-Burnham Center for Chemical Genomics, 2011)
Among all 330,000 compounds or so, about 560 (0.17%) were called active.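 How the source made its calls: active means activation at or above 40% of the spot to cytoplasm intensity ratio, with at least 20 cells analyzed; inconclusive means wells under 20 cells, flagged as cytotoxic or low count; inactive means the rest.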 The sample as a whole holds a higher share of actives than the screen did.

Legend:
[1] = NTR1-driven beta-arrestin-GFP spot formation – imaging, U2OS cells, high content, primary screen (AID 493036); conditions: agonist mode, measured here: cell count, cytotoxicity flag, at 20 µM;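 on activation: 0% = DMSO without peptide and 100% = 100 nM NTR1 peptide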
[2] = target: Neurotensin receptor type 1 (Homo sapiens) (UniProt P30989); test: as above; conditions: agonist mode, at 20 µM, stronger effect = higher value
Chain of Neurotensin receptor type 1 (Homo sapiens) (P30989 whole entry, looked up): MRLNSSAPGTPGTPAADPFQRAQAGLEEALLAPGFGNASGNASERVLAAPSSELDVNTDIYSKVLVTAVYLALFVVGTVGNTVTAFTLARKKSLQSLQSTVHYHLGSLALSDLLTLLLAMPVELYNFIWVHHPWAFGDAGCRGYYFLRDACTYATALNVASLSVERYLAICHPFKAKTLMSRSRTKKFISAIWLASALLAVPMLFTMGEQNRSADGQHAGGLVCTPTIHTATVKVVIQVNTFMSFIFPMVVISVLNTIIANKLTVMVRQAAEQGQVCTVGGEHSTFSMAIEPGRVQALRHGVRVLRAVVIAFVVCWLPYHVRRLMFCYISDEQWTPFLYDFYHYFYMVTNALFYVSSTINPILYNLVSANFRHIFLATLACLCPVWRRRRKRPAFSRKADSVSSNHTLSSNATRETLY

SMILES	cell count [1] [cells]	activation [2]
CCO[C@H]1OC(C(=O)NCc2ccccc2)=C[C@@H](c2coc3ccccc3c2=O)[C@@H]1CCCO	79	0.3% (inactive)
CC1=NNC(=O)C1CCC(=O)N/N=C\c1cccc(Cl)c1 (centres undefined)	94	-1% (inactive)
CC(C)Oc1c(Br)cc(Br)cc1/C=N/NC(N)=S	60	66.8% (active)
Nc1c(-c2ccc(F)cc2)cnc2ncnn12	91	-0.2% (inactive)
COc1ccccc1-n1c(SCC(=O)Nc2cccc(C(=O)O)c2)nnc1-c1ccccc1O	50	-0.1% (inactive)
Cc1ccc(N2C(=O)C(NC(=O)c3c(F)cccc3F)(C(F)(F)F)C3=C2CC(C)(C)CC3=O)cc1 (centres undefined)	69	4% (inactive)
Cc1ccc(S(=O)(=O)N2CCOCC2)cc1C(=O)OC1CCCCC1=O (centres undefined)	30	0.7% (inactive)
CCCCOc1ccc(N(CC(=O)NC(C)C)C(=O)CCC(=O)Nc2ccccn2)cc1	43	-1.4% (inactive)
COC(=O)c1ccc(COC(=O)CNC(=O)c2cccc(OC)c2)o1	57	-0.3% (inactive)
Cc1cc(C)cc(NC(=O)COc2coc(CN3CCN(c4ccccc4)CC3)cc2=O)c1	47	1.4% (inactive)
CC(=O)c1cnn(-c2cc(Oc3ccc(F)cc3)ncn2)c1C	34	-1.1% (inactive)
Cc1cccc(-c2nc(Nc3ccc(O)cc3)c3ccccc3n2)c1	84	60.9% (active)
CCN(CC(=O)Nc1ccc(OC)cc1)C(=O)c1ccc(=O)n(Cc2ccccc2)n1	54	-0.5% (inactive)
CC(C)(C)OC(=O)NCCCCCNC(=O)c1[nH]cnc1C(=O)Nc1nccs1	56	2.3% (inactive)
Cc1nn(C)c(Oc2ccccc2)c1CCNS(=O)(=O)c1ccc(F)cc1	76	-0.4% (inactive)
Cc1ccc(Nc2nc(-c3ccc(O)cc3O)cs2)nc1	37	18.9% (inactive)
FC(F)(F)Oc1ccc(-c2cn3cccnc3n2)cc1	36	3.1% (inactive)
Cn1c(C(=O)O)ccc1S(=O)(=O)N(Cc1ccccc1)Cc1ccccc1	65	0.5% (inactive)
O=C(Nc1nnc(S(=O)(=O)N2CCCCCC2)s1)c1cccc(Br)c1	53	5% (inactive)
Nc1nc(Nc2ccccc2F)nc(NC2CCCCC2)c1[N+](=O)[O-]	83	43.1% (active)
O=C(c1cc(Cl)cc(Cl)c1)N1CCC(=O)N(C(COCc2ccccc2)Cc2ccccc2)CC1 (centres undefined)	76	8.8% (inactive)

SMILES	cell count [1] [cells]	activation [2]
CC(=O)Nc1cccc(OCC(=O)/C=C2\N(C)c3ccccc3C2(C)C)c1	29	0.8% (inactive)
OC(CN=c1sc2ccccc2n1CC(O)COc1ccccc1)COc1ccccc1 (centres undefined)	92	58.9% (active)
CC(C)C(=O)Nc1ccc2c3c(cccc13)CC2	56	0.6% (inactive)
CSc1ccc(CNCCN2CCOCC2)cc1	55	-2.1% (inactive)
Cc1ccccc1C(=O)N1CCC(C(=O)Oc2ccc(C#N)cc2)CC1	77	0.9% (inactive)
COc1ccc(CC(NC(C)=O)C(=O)N2CCN(C(=O)Nc3cccc(Cl)c3)CC2)cc1OC (centres undefined)	63	-0.5% (inactive)
Cc1cccc(-n2c(=O)c3c(C)c(C)sc3n(CC(N)=O)c2=O)c1	70	0.5% (inactive)
O=c1oc2ccccc2cc1-c1cn(-c2ccccc2)c(=S)[nH]1	47	6.1% (inactive)
CC1(C)Cc2ccccc2-c2[nH]c(=S)[nH]c(=O)c21	53	0.3% (inactive)
COc1ccc(S(=O)(=O)N2CCCCC2)cc1NC(=O)COc1ccccc1	55	2.1% (inactive)
N#CC1(NC(=O)COc2ccc3oc4ccccc4c3c2)CCCCC1	33	0.8% (inactive)
CNC[C@H](CC1CCCCC1)NC[C@H](NCCC1CCCC1)[C@H](C)O	59	4.7% (inactive)
C=CCOc1ccc(/C=C2/C(=O)ON=C2C)cc1OCC	89	2.1% (inactive)
O=C(O)C1CCN(C(=O)OCc2ccccc2)CC1	88	-0.7% (inactive)
O=C1CCC(CCC(=O)N2CCCC(C(=O)c3ccc(Cl)cc3)C2)=NN1 (centres undefined)	70	-0.5% (inactive)
COc1cccc(/C=N/Nc2cc(C)nc(-c3ccccc3O)n2)c1O	51	46.3% (active)
N#CCSc1nc2c(c(=O)n1Cc1ccccc1)C1(CCCC1)Cc1ccccc1-2	47	3.2% (inactive)
CCCCN1C(=O)c2ccc(C(=O)Nc3ccc(S(=O)(=O)N(C)C)cc3)cc2C1=O	77	3.1% (inactive)
CC(C)(C)OC(=O)N1CCC(NC(=O)c2[nH]cnc2C(=O)N[C@@H](Cc2ccccc2)C(=O)OCc2ccccc2)CC1	74	47.8% (active)
Fc1ccccc1/C=C1\CCCC2=C1Nc1ncnn1C2c1ccccc1F (centres undefined)	72	58.7% (active)
Cc1ccccc1OCc1nnc(SCC(=O)N2c3ccccc3Sc3ccc(Cl)cc32)o1	65	4.7% (inactive)

SMILES	cell count [1] [cells]	activation [2]
[O-][n+]1onc2c1CCc1[nH]c(-c3ccccc3)nc1-2	66	-0.8% (inactive)
Cc1nc2ccc(C(=O)N/N=C/c3ccc(O)cc3)cc2[nH]1	50	-0.6% (inactive)
Cc1ccc(C(=O)N/C(=C\c2cn(S(=O)(=O)N(C)C)c3ccccc23)C(=O)N2CCCC2)cc1	61	1.6% (inactive)
COc1ccnc(Oc2ccccc2)n1	45	3% (inactive)
CCOc1c(N2CCCCC2)c(=O)c1=O	32	2.2% (inactive)
CCOc1ccccc1NC(=O)NC1CCCCCCC1	52	-0.7% (inactive)
COc1ccccc1CN(C)c1nnnn1-c1ccccc1	50	1.1% (inactive)
CCS(=O)(=O)n1nc(-c2ccccc2)nc1SCc1ccccc1	92	6.4% (inactive)
Cc1nnc(SCC(=O)N2c3ccccc3C(C)(c3ccc(Cl)cc3)CC2(C)C)s1 (centres undefined)	47	8.5% (inactive)
N#Cc1ncc(C(F)(F)F)cc1Oc1cccnc1	41	-0.5% (inactive)
CC1(C)Cc2ccccc2-c2nc(CN3CCOCC3)[nH]c(=O)c21	89	-0.1% (inactive)
CC(=O)c1ccc(N2Cc3ccccc3C2)cc1	66	0.5% (inactive)
CCCCCOC(=O)C1=C(C)Nc2nnnn2C1c1ccc(OC)c(OC)c1OC (centres undefined)	85	0.9% (inactive)
CC(C)(C)OC(=O)CNC(=O)c1[nH]cnc1C(=O)N[C@@H](Cc1ccccc1)C(=O)OCc1ccccc1	87	15.2% (inactive)
CCCCOc1ccc(C(=O)NCC(=O)OCC(=O)c2c(N)n(C)c(=O)n(C)c2=O)cc1	49	-0.7% (inactive)
O=C(/C(=C/c1cccc(Cl)c1)c1nc2ccccc2[nH]1)c1ccccc1	59	40.5% (active)
Cc1coc(C)c1C(=O)CC1(O)C(=O)N(C)c2ccc(Cl)cc21 (centres undefined)	91	-1% (inactive)
CCOC(=O)/C(=N\Nc1ccccc1[N+](=O)[O-])c1csc(Nc2ccccc2)n1	59	12.7% (inactive)
CCCCCCSc1ccc(-c2nc3ccc(Cl)cn3c2NCc2ccccc2)cc1	65	-1.8% (inactive)
COCCNC(=S)N/N=C/c1c(C)[nH]c2ccccc12	45	1.2% (inactive)
CCOC(=O)/C(C#N)=C/c1ccc(OCC(=O)Nc2ccccc2)c(OC)c1	80	-4.5% (inactive)

SMILES	cell count [1] [cells]	activation [2]
CCCS(=O)(=O)N1CCC(C(=O)NCCc2ccc(OC)c(OC)c2)CC1	46	-0.4% (inactive)
Cc1cc(C)cc(N(CC(=O)N2CC=C(c3ccccc3)CC2)S(=O)(=O)c2c(C)noc2C)c1	52	3.3% (inactive)
Cc1cccc(-n2c(SCC(N)=O)nc3c(c2=O)C2(CCCCC2)Cc2ccccc2-3)c1	62	49.9% (active)
CC(C)Nc1nnc(SCC(=O)/C=C2\N(C)c3ccccc3C2(C)C)s1	54	0% (inactive)
Cc1ccc(NC(=O)COc2coc(CN3CCc4ccccc4C3)cc2=O)cc1Cl	63	40.7% (active)
CC1(C)CC(=O)C=C(N2CCOCC2)C1	46	0.2% (inactive)
CCn1cc(/C=C(\NC(=O)c2ccc(C)cc2)C(=O)NCCN2CCOCC2)c2ccccc21	75	1.6% (inactive)
O=C(O)c1cccc(N=NN2CCCCCC2)c1	47	0.2% (inactive)
Cc1cc2occ(CC(=O)NNC(=O)c3ccccc3F)c2cc1C	58	0.7% (inactive)
CC(C)Cn1c(N)c(C(=O)NCc2cccs2)c2nc3ccccc3nc21	78	41.7% (active)
O=C(C(c1ccccc1)c1ccccc1)N1CCN(CC(O)COc2ccccc2)CC1 (centres undefined)	88	0.6% (inactive)
CN(C)CCNC(=O)C(C(=O)c1ccccc1)n1ccccc1=O (centres undefined)	94	-1.5% (inactive)
COc1cc(/C=C2/C(=O)ON=C2C)ccc1OCc1cccc(F)c1	41	5.9% (inactive)
CN1/C(=C\C=C2\N=C(c3ccc(F)cc3)OC2=O)C(C)(C)c2ccccc21	59	-1% (inactive)
Cc1cc2c(cc1C)N(C(=O)CN1C(=O)c3ccccc3C1=O)C(C)(C)c1ssc(=S)c1-2	52	23.8% (inactive)
CCOC(=O)c1c(CN2CCOCC2)n(-c2ccccc2)c2ccc(O)cc12	70	2.7% (inactive)
CC(C)(C)Nc1c(-c2cccs2)nc2ccccn12	43	1.2% (inactive)
CCOC(=O)Cn1c(=O)n(Cc2ccc(OC)cc2)c(=O)c2cccnc21	62	-0.6% (inactive)
Cc1nnc(-c2ccc(Oc3ccc(C)c(C)c3)c([N+](=O)[O-])c2)o1	52	-0.2% (inactive)
